# Results: PubChem BioAssay AID1069 (NMMLSC, 2008)
# The source made the active and inactive calls.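 Rule for the calls: active = high combined rank on largest and smallest cell-count-weighted shift across three tests, rank score above 45, floors 50 and 25 (some results past the limit were not filed as active); inactive = the rest.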
# Assay: LNCaP granularity increase inducers, single-point recheck – cell-based, side scatter shift, flow cytometry, confirmation (AID 1069);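 note: LNCaP human prostate cancer cells in low-serum medium with charcoal-stripped FBS; percent of cells with raised granularity gated so DMSO controls show 10%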
# Conditions: LNCaP differentiation, 4 d, stronger effect = higher value
SMILES,side scatter shift (at 100 µM),"side scatter shift (side scatter shift, at 10 µM) [%]"
Cc1cc(C)c2c(=O)n(CC(=O)NCCCN3CCN(c4ccccc4F)CC3)sc2n1,20% (inactive),6.8
CN(CC(O)COc1ccc(OCC(O)CN(C)C2CCCCC2)cc1)C1CCCCC1 (stereo not given),49.4% (active),8.9
COc1ccc(OC)c(CNC(=O)CCNC(=O)Cn2ccc3ccccc3c2=O)c1,12.7% (inactive),7.3
COc1ccc(-n2c3c(cc(C(=O)N4CCC(C)CC4)c2=O)C(=O)CC(C)(C)C3)cc1,20% (inactive),1.8
COc1cc(C(=O)NCc2nnc(SCC(=O)NCc3ccccc3)o2)cc(OC)c1OC,9.6% (inactive),7.7
COc1cccc(-c2cc(C(=O)N3CCN(C(c4ccccc4)c4ccccc4)CC3)no2)c1,9.8% (inactive),2.7
CN(C)c1ccc(CNC2CC(C)(C)NC(C)(C)C2)cc1,49.2% (active),10.6
Cc1oc(-c2ccc(Cl)cc2)nc1CN1CCC(C(=O)NCCCN2CCCC2=O)CC1,11.8% (inactive),1.8
Cc1onc(-c2ccccc2Cl)c1C(=O)N(C)C1CCCCC1,16% (inactive),5.1
Cc1ccccc1CS(=O)(=O)CCC(=O)NCCCN1CCN(c2ccccc2F)CC1,56.5% (active),6.05
COc1ccc(-c2noc(-c3cc(Cl)ccc3Cl)n2)cc1OC,49.4% (inactive),7.6
O=C(O)C1CCCCC1C(=O)Nc1cnn(Cc2ccccc2)c1 (stereo not given),19% (inactive),5.15
CCOC(=O)N1CCN(C(=O)CN(c2cccc(C(F)(F)F)c2)S(=O)(=O)c2ccccc2)CC1,11.7% (inactive),5.4
COc1ccc2nc3oc(C(=O)NCc4cccs4)cc3cc2c1,3.9% (inactive),3.9
CCc1ccc(-c2nc(CN3CCCC(C(=O)O)C3)c(C)o2)cc1 (stereo not given),12.4% (inactive),9
O=C(c1ccc(COCC(F)(F)F)o1)N1CCCCCC1,16.9% (inactive),4.95
Cc1ccccc1-c1nc(CN2CCC(C(=O)NCCC3=CCCCC3)CC2)c(C)o1,9.1% (inactive),24.8
N=c1c(C(=O)NC2CCCC2)cc2c(=O)n3ccccc3nc2n1C1CCCC1,16.7% (inactive),7.85
CCN1CCN(C(=O)C2CCN(Cc3nc(-c4cccc(Cl)c4)oc3C)CC2)CC1,16.7% (inactive),19.1
COc1ccc(-n2nnnc2SCC(=O)c2ccc(O)c(O)c2)cc1,0% (inactive),2.75
Cc1oc(-c2ccc(Cl)cc2)nc1CN1CCCC(C(=O)N2CCN(C(=O)c3ccco3)CC2)C1 (stereo not given),42.1% (inactive),3.65
COc1ccc(-c2cc(C(=O)NCc3ccc(Cl)cc3)no2)cc1OC,28.5% (inactive),7.15
Cc1ccc(-n2c(SCC(=O)Nc3nccs3)nc3c(c2=O)SCC3)cc1,16.9% (inactive),9.7
Cc1cccc(-c2nc(CN3CCCC(C(=O)NC4CCCCCC4)C3)c(C)o2)c1 (stereo not given),41.2% (inactive),10.8
Cc1oc(-c2cccc(Cl)c2)nc1CN1CCCC(C(=O)NCCCN2CCOCC2)C1 (stereo not given),27.3% (inactive),23.6
Cc1cccc(-c2nc(CN3CCCC(C(=O)NC4CCC(C)CC4)C3)c(C)o2)c1 (stereo not given),40% (inactive),5.9
Cc1sc(CO)c(Sc2ccccc2)c1C(=O)O,3.4% (inactive),2.85

SMILES,side scatter shift (at 100 µM),"side scatter shift (side scatter shift, at 10 µM) [%]"
Cc1cc(C)n2nnnc2c1C#N,3.9% (inactive),6.4
CCc1ccc(NC(=O)NCCN2CCc3ccccc3C2)cc1,0% (inactive),8.75
O=S1(=O)C=C(Sc2nc3ccccc3s2)c2ccccc21,7.7% (inactive),17.9
CCOC(=O)c1cc2c(=O)n3ccccc3nc2n(CCCOC)c1=NC(=O)c1cccnc1,9.9% (inactive),5.75
CCOC(=O)c1[nH]c(C)c(C(=O)NC2CCCCCC2)c1C,4.8% (inactive),8.6
COc1ccc(CC(=O)Nc2ccc(-c3nnc(-c4ccc(C)cc4)o3)cc2)cc1,33.3% (inactive),6.65
O=C(Cc1coc(-c2ccc(F)cc2)n1)N1CCOCC1,9.7% (inactive),2.15
Cc1nc2nc(C)c(CCC(=O)NCCCN3CCN(c4cccc(Cl)c4)CC3)c(C)n2n1,27.9% (inactive),7.4
CCN1CCCC1CNC(=O)c1cc2c(-c3ccc(Cl)cc3)nn(C)c2s1 (stereo not given),35.7% (active),56.7
CS(=O)(=O)c1nc(-c2cccs2)cc(C(F)(F)F)n1,52.8% (inactive),15.6
COc1ccc(CCNC(=O)C2CCN(Cc3nc(-c4ccccc4C)oc3C)CC2)cc1OC,0% (inactive),20
COc1ccc2c(c1OC)C(=O)N(C(C)C(=O)O)C2=O (stereo not given),17.9% (inactive),5.3
CCOC(=O)c1[nH]c(C)c(C(=O)N2CCc3ccccc32)c1C,7.7% (inactive),15.4
O=C(CCCCCn1c(=O)[nH]c2ccccc2c1=O)NCCCN1CCN(c2ccccc2F)CC1,27.8% (inactive),3
Cc1ccc(-c2noc(CCC(=O)NCCCN3CCN(c4cccc(Cl)c4)CC3)n2)cc1,31.8% (inactive),11.5
Cc1oc(-c2cccc(Cl)c2)nc1CN1CCC(C(=O)NCCCN2CCCC2=O)CC1,15.1% (inactive),2.65
CCOC(=O)C1=C(C)Nc2nc(SC)nn2C1c1ccc(C(=O)OC)cc1 (stereo not given),7.7% (inactive),7.15
CCOc1ccc(C(=O)Nc2ccc(Cl)cn2)cc1Cl,22% (inactive),2.75
Cc1cc(=O)oc(C)c1C(=O)NCCCN1CCN(c2ccccc2F)CC1,32.8% (inactive),2.1
CCc1ccc(-c2nc(CN3CCC(C(=O)NCCc4ccc(OC)c(OC)c4)CC3)c(C)o2)cc1,35.3% (inactive),21
CCOC(=O)N1CCN(C(=O)Cc2ccc(-n3c(=O)[nH]c4ccccc4c3=O)cc2)CC1,6.3% (inactive),2.6
Cc1cc(NC(=O)CSc2nnc(C3CC3)n2C)no1,11.6% (inactive),9.3
COc1ccc(OC)c(N=Cc2c(O)[nH]c3ccccc23)c1,7.2% (inactive),6.1
CC1=C(n2nnc3ccccc32)C(c2ccccc2)C(C#N)=C(N)O1 (stereo not given),26% (inactive),6.4
CCc1ccc(-c2nc(CN3CCC(C(=O)NCc4ccccc4OC)CC3)c(C)o2)cc1,12.2% (inactive),14.5
OCc1nc2ccccc2n1CCCOc1ccccc1,6.7% (inactive),5.1
CC1CCCCN1CCNC(=O)c1ccc2c(=O)n(CCc3ccccc3)c(=O)[nH]c2c1 (stereo not given),59.5% (active),18.2

SMILES,side scatter shift (at 100 µM),"side scatter shift (side scatter shift, at 10 µM) [%]"
COc1ccc2cc3cc(C(=O)Nc4ccccc4N4CCN(C)CC4)oc3nc2c1,68.3% (active),42.7
Cc1cccc(-c2nsc(SCC(=O)Nc3nccs3)n2)c1,68.1% (active),6.2
CCCCOc1ccccc1NC(=O)Cn1c(-c2nonc2N)nc2ccccc21,19.2% (inactive),17.4
Cc1oc(-c2ccc(Cl)cc2)nc1CN1CCC(C(=O)N2CCN(Cc3ccccc3)CC2)CC1,33.3% (active),53.7
CCc1ccc(-c2nc(CN3CCC(C(=O)NCc4ccc(F)cc4)CC3)c(C)o2)cc1,0% (inactive),17.9
O=C(Nc1nc(-c2ccccc2)cs1)C1CCCCN1S(=O)(=O)c1ccccc1 (stereo not given),0.4% (inactive),4.75
CCn1c(=S)ccc2ccc(OC)cc21,12.9% (inactive),1.95
Cn1nc(-c2ccc(Cl)cc2)c2cc(C(=O)NCCN3CCOCC3)sc21,30% (inactive),5.2
O=C(CCn1c(=O)[nH]c2ccccc2c1=O)NCCCN1CCN(c2cccc(Cl)c2)CC1,35.7% (inactive),11.1
Cc1ccnc(NC(=O)CCC(=O)N(CC(=O)NC2CCCCC2)c2cccc(C)c2C)c1,11.1% (inactive),6.85
Cc1nn(Cc2ccc(F)cc2)c(C)c1NC(=O)c1cc(-c2ccc3c(c2)OCO3)on1,4.8% (inactive),1.1
Cc1oc(-c2ccc(Cl)cc2)nc1CN1CCC(C(=O)NCCCN2CCOCC2)CC1,41.7% (inactive),27.7
Cc1oc(-c2cccc(Cl)c2)nc1CN1CCC(C(=O)NCC2CCCO2)CC1 (stereo not given),33.9% (inactive),8.8
Cc1cccc(OCCn2c(=O)n(C)c3ccccc32)c1,26.7% (inactive),4.5
CC1(C)CC(=O)c2cc(OCC(=O)NCCCN3CCN(c4ccccc4F)CC3)ccc2O1,27.3% (inactive),6.5
CCOC(=O)N1CCC(=C2c3ccc(Cl)cc3CCc3cccnc32)CC1,28.6% (inactive),6.25
CCn1c(=O)cc(SCC(=O)NCCCN2CCN(c3ccc(F)cc3)CC2)c2ccccc21,14.3% (inactive),21.6
CCN1CCCC1CNC(=O)C1CCN(Cc2nc(-c3cccc(Br)c3)oc2C)CC1 (stereo not given),6.3% (active),60.2
Cc1ccc2c(c1)c1c(n2CC(O)Cn2c(C)nc3ccccc32)/C(=N\O)CCC1 (stereo not given),18.8% (inactive),10.1
CCCOc1ccc2nc(NC(=O)OC)[nH]c2c1,8.3% (inactive),2.95
COc1ccc(-c2cc(C(F)(F)F)nc(N3CCN(c4ccc(F)cc4)CC3)n2)cc1OC,22.3% (inactive),3.05
CCN(CCNC(=O)C1CCN(Cc2nc(-c3ccc(Cl)cc3)oc2C)CC1)c1ccccc1,25% (inactive),26.4
COc1ccc(-c2ccc(-c3nnn(CC(C)=O)n3)cc2)cc1,11.7% (inactive),2.95
Cc1oc(-c2ccc(Cl)cc2)nc1CN1CCCC(C(=O)NCCCN2CCOCC2)C1 (stereo not given),42.9% (inactive),16.6
O=C(Cn1cnc2ccccc2c1=O)NCCC(=O)N1CCN(c2ccccc2)CC1,17.1% (inactive),4
Cc1oc(-c2cccc(Cl)c2)nc1CN1CCC(C(=O)NCc2ccco2)CC1,35% (inactive),6.2
